# ST2 inh: inhibitors of human ST2 (IL1RL1) binding to IL-33, primary screen, biochemical, AlphaLISA; AlphaLISA ST2-Fc/biotin-IL-33 interaction, 1 h; inhibition, % for hits at 17 µM; actives 2.3% (n = 78,000); AID 1259354, 2018; in the data active means inhibition above about 30%
# Target sequence (Q01638 whole entry, looked up): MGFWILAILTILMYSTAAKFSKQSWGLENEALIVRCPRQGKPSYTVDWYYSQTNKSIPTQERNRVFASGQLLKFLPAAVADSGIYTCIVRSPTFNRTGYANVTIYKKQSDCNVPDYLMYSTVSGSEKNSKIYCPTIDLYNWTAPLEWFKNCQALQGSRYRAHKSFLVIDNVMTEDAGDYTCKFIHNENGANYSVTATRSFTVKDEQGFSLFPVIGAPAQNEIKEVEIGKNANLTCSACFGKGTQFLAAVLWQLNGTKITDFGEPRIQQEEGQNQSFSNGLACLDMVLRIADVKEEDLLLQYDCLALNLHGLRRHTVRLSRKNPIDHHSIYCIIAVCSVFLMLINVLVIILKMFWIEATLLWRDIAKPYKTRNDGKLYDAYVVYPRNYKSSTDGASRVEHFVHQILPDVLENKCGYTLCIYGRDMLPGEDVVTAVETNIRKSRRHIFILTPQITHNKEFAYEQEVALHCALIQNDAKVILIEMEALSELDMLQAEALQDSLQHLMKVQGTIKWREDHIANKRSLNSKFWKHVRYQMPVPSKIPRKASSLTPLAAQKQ
# * marks the source's active call; other numbers are inactive results; i = inactive. The entries come from a sample that favours hits as a whole.
SMILES,ST2 inh
CCN(CC)C(=O)CC[C@@H]1CNC(=O)[C@@H]2C[C@H](NC(=S)Nc3ccccc3)CN12,36%*
CCOc1ccccc1Nc1cc(C)nc2ccc(OC)cc12,i
Cc1ccc(N=Cc2nc(-c3ccccc3)oc2O)c(Br)c1,i
Cc1n[nH]c(C)c1S(=O)(=O)N1CCC(C(=O)Nc2ccc(F)cc2F)CC1,i
Fc1ccccc1CN1CCN(c2ccccn2)CC1,i
CC(=O)N(CN1C(=O)CCC1=O)c1cccc(Cl)c1,i
CCOCc1cn(CC(=O)c2ccc(CC)cc2)c(C)nc1=N,i
Cc1ccc(-n2nc3c(c2NC(=O)c2ccc(Cl)cc2)CSC3)cc1,i
Cc1nc2ccccc2c2c1C(=O)N(c1ccc(C(N)=O)cc1)C2=O,i
COc1ccccc1NC1=CC(=NS(=O)(=O)c2ccc(C)cc2C)c2ccccc2C1=O,95%*
CCOc1ccc(C2Oc3c(cc(Br)cc3OC)C=C2[N+](=O)[O-])cc1OCC (stereo not given),43%*
Clc1ccc(-c2ncnn2-c2ccccc2Cl)cc1,i
COc1ccc(Cc2ccc(OC)cc2)cc1,i
O=[N+]([O-])c1cccnc1N1CCOCC1,i
Oc1ccc(/C=C/c2ccc(/C=C/c3ccc(O)cc3)c(Br)c2)cc1,i
Nc1n[nH]c(-c2cccc([N+](=O)[O-])c2)n1,i
COc1ccc(CN2CCN(Cc3cccc([N+](=O)[O-])c3)CC2)c(OC)c1OC,i
O=C1CSC(c2ccc(Br)cc2)N1c1ccc(F)c(Cl)c1 (stereo not given),i
O=C(Nc1ccccc1[N+](=O)[O-])c1cc(I)ccc1Cl,35%*
CN(C)/C(=C1/c2cc([N+](=O)[O-])ccc2-c2c1cc([N+](=O)[O-])cc2[N+](=O)[O-])N1CCOCC1,79%*
O=C(COc1ccc(Br)cc1)Nc1ccc(F)cc1,39%*
O=C(Nc1ccccc1)c1cc([N+](=O)[O-])ccc1Cl,i
COCCCNC(=O)C1CCN(CC2CC=CCC2)CC1 (stereo not given),i
O=C(CN1CCCCCC1)N1CCCc2c1c(=O)oc1ccc(O)cc21,i
O=C1/C(=C/C=C/c2ccco2)CC/C1=C\C=C\c1ccco1,96%*
SMILES,ST2 inh
CC(C)CCNC(=O)NCCc1nc2cccnc2n1-c1ccccc1,i
CN1CCCC2(CC1)CCN(C(=O)c1ccc(S(N)(=O)=O)cc1)CC2,i
CCCCN(CCCC)S(=O)(=O)c1cccc2nonc12,31%*
Cc1c(Br)c([N+](=O)[O-])nn1CC(=O)Nc1ncccc1C1CCCN1C (stereo not given),i
COc1ccc(C(=O)NCCc2cccc(Cl)c2)cc1,i
CC(=O)N(C1=C(N2CCCCC2)C(=O)c2ccccc2C1=O)c1cccc(Cl)c1,61%*
CC1CCCN(C(=O)c2cc3c(=O)oc4ccccc4c3s2)C1 (stereo not given),i
Cn1c(=O)c2cc(S(=O)(=O)N3CCN(c4cccc(Cl)c4)CC3)ccc2n(C)c1=O,i
CC(=O)N(CN1C(=O)c2ccc(Br)cc2C1=O)c1ccccc1,i
CC1CCc2sc(NC(=O)c3sc4ccccc4c3Cl)c(C(N)=O)c2C1 (stereo not given),i
Cc1ccc(C(N)=O)c(N2CCC(O)(CO)CC2)n1,i
CC(C)NC(=O)C1CC(=O)N(c2ccc(F)c(Cl)c2)C1 (stereo not given),i
Cc1nc2c(c(N3CCN(c4cccc(Cl)c4Cl)CC3)n1)CNC2,i
CC(NC(=O)c1ccccc1C(=O)NC(C)c1ccccc1)c1ccccc1 (stereo not given),i
Cc1cnc(-n2cnnc2)c(-c2ccc(F)c(CO)c2)c1,i
Cc1nc(C(C)C)ncc1C(=O)N1CCn2nc(C(=O)NC3CC3)cc2C1,i
CCn1cc(C(=O)N2CCN(C)CC2)c2cc(OC)c(OC)cc2c1=O,i
CC1(C)CC(=O)C=C(/C=C/c2ccc(N3N=N3)cc2)C1,40%*
COc1ccc(NC(=O)NC2CCCN(C3CCCCCC3)C2)cc1OC (stereo not given),i
O=c1c2cnn(-c3ccccc3)c2ncn1Cc1cccnc1,i
COc1ccccc1N1CCN(C(=O)c2cc(OC)c(OC)c(OC)c2)CC1,i
COc1ccc(N(C)S(=O)(=O)c2ccc3c(c2)CCN3C(=O)C2CC2)cc1,i
Cc1nn(S(=O)(=O)c2ccccc2[N+](=O)[O-])c(C)c1Sc1ccc([N+](=O)[O-])cc1,43%*
Cc1ccc(NCC(O)Cn2c(C)c(C)c3ccccc32)cc1C (stereo not given),i
Cc1ccccc1-n1nc2c(c1NC(=O)c1ccccc1Br)CSC2,i
SMILES,ST2 inh
O=[N+]([O-])c1ccccc1OCC(O)CN1CCN(c2ccccc2F)CC1 (stereo not given),i
Oc1oc(-c2ccc(Br)cc2)nc1C=Nc1ccc(Br)cn1,i
CCn1c2ccccc2c2nnc(SCC(=O)N3CCCc4ccccc43)nc21,i
O=C(Nc1ccc(F)cc1)N1C[C@@H]2C[C@H](C1)c1ccc(NS(=O)(=O)c3cccs3)c(=O)n1C2,i
CCOC(=O)C1=NN(c2cccc(Cl)c2)C2C(=O)N(c3ccc(C)cc3)C(=O)C12 (stereo not given),i
CCOc1ccc(-c2nn(-c3ccccc3)cc2/C=c2\sc3nc(=O)c(C)nn3c2=O)cc1C,i
CCN1/C(=C2/N=C(c3ccccc3)OC2=O)C=Cc2ccccc21,56%*
COc1ccc(-c2cc(C(=O)O)c3cc(C(C)C)ccc3n2)cc1,i
COc1ccc(-c2cc(C[C@H]3CNCC[C@H]3CC(=O)N3CCN(c4ccccn4)CC3)no2)cc1,i
CCc1ccc(NC(=O)c2ccc(OC)c(Cl)c2)cc1,i
Cc1ccc(Cl)cc1N1CCN(S(=O)(=O)c2ccc3c(c2)CCN3C(=O)C2CC2)CC1,i
O=C(c1cccnc1)N1CCC2(CCCN(CCc3ccccc3)C2)C1 (stereo not given),i
COc1ccc(S(=O)(=O)N2CCN(c3cc(-c4ccc(F)cc4)ncn3)CC2)cc1Cl,i
O=C(O)CS(=O)(=O)c1ccc(-c2ccc(S(=O)(=O)CC(=O)O)cc2)cc1,i
Cc1ccc(C(=O)Nc2cc(-c3nc4ncccc4o3)ccc2C)cc1C,i
CC(=O)Nc1ccc(NC2=CC(=NS(=O)(=O)c3ccccc3)c3ccccc3C2=O)cc1,83%*
COCCNC[C@@H]1C=C(C)[C@H](Cc2nnc(-c3ccccc3)o2)C[C@H]1C(C)C,i
COc1ccc(C2C(C(N)=O)=C(C)Nc3ncnn32)c(OC)c1 (stereo not given),i
CNS(=O)(=O)c1ccc(Sc2ccc(S(=O)(=O)NC)cc2)cc1,i
Cc1cccc(C)c1NC(=O)CN1C(=O)C(=O)c2ccccc21,i
CC(C)CC(C(=O)Nc1cccc(C(F)(F)F)c1)N1C(=O)c2ccccc2C1=O (stereo not given),i
CCOc1ccc(-n2c(CN3CCNCC3)nc3cccnc32)cc1,i
CCCCN(CC)S(=O)(=O)c1cc(Br)cc2c1N(C(=O)CC)CC2,i
CN1CCC(N2C[C@H](O)C[C@H]2c2nc(Cc3ccc(F)cc3Cl)no2)CC1,31%*

# Assay outcomes as filed in PubChem BioAssay.
